Source: PubChem
HepG2 viability = kills HepG2 cells in TGF-b inhibitor counter-screen; hit rate 0.76% among 410,000; Potency, µM (highest dose often 46.1 µM), inactives show at the highest dose activity change, negative = cytotoxicity, hits mostly cytotoxic; HepG2 CAGA-GFP viability, ATP luminescence, 18 h; AID 588856
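HepG2 CAGA-GFP cells (1000/well, DMEM with 1% FBS) received compound, then TGF-beta at 500 pg/mL final, and were incubated 18 hours at 37 degrees C. Viability was read by CellTiter-Glo luminescence. Media-only wells were set as complete cell-killing and DMSO as no toxicity.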
ATXN viability = cell viability loss in ATXN counter-screen; Potency, µM (doses to about 56.7 µM), hits mostly cytotoxic; hit rate 0.49% among 400,000; S2 cells (HEK-293 line with an ATXN2-luciferase reporter) viability, CellTiter-Fluor protease fluorescence, 24 h; further: nearly all actives have a fitted effect of over 40% in size
TGFb inhibitor = blocks TGF-b signaling. HepG2 CAGA-GFP TGF-b/SMAD3 reporter, GFP fluorescence, 18 h; TGF-beta stimulated, 500 pg/mL final. Potency, µM (doses to about 46.1 µM), without a hit: at the top dose activity, negative = inhibition, actives largely listed as inhibitors. hit rate 1.2% among 410,000. AID 588855; further: on the % scale 0 is the no-effect control and ±100 the full control effect; nearly all actives have a fitted effect of over 65% in size
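GFP signal (ex488/em500-530) from TGF-beta-stimulated HEPG2 CAGA-GFP cells, 500 pg/mL final, 18 h at 37 degrees C in DMEM plus 1% FBS, normalized to unstimulated and DMSO-stimulated controls.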
ATXN2 expr inh = ATXN2 expression inhibition; HEK-293 ATXN2-luciferase reporter, luminescence, 24 h; Potency, µM (titrated, usually from 57 µM), without a hit: top-dose activity change, negative = inhibition, most hits filed as inhibitors; hit rate 0.72% among 360,000; AID 1745845; further: on the % scale 0 is the no-effect control and ±100 the full control effect; nearly all actives have a fitted effect of over 55% in size
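qHTS (up to 57 uM final) was run with 24 h compound exposure of reporter cells at 37 °C. Each well was multiplexed: SteadyGlo luminescence measured ATXN2-luciferase expression after a fluorogenic Gly-Phe-AFC viability readout (25 uM final).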
DT40 TDP1 CPT = growth inhibition of DT40 Tdp1-/-;hTDP1 cells with camptothecin (screen for TDP1 inhibitors) | chicken DT40 Tdp1-/-;hTDP1 cells + 20 nM CPT, ATP luminescence, 48 h | Potency, µM (doses to about 46.2 µM), for inactives: top-dose activity change, negative = growth inhibition, hits mostly inhibitors | hit rate 12% among 420,000 | AID 686979; further: on the % scale 0 is the no-effect control and ±100 the full control effect; nearly all actives have a fitted effect of over 55% in size
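Chicken DT40 Tdp1-/- cells stably complemented with human TDP1 were seeded at 400 cells/well in medium containing 20 nM camptothecin, exposed to pin-transferred compounds, and grown at 37 °C for at least 48 hr. Viability was read as ATP luminescence.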
TDP1 cell noCPT = qHTS for Inhibitors of human tyrosyl-DNA phosphodiesterase 1 (TDP1): qHTS in cells in absence of CPT | DT40 Tdp1-/- hTDP1 cells, no CPT, ATP luminescence, 48 h | Potency, µM (series often up to 46.2 µM), for inactives: top-dose activity change, negative = growth inhibition, most hits filed as inhibitors | hit rate 15% among 420,000 | AID 686978, 2013; further: on the % scale 0 is the no-effect control and ±100 the full control effect; nearly all actives have a fitted effect of over 55% in size
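DT40 Tdp1-/-;hTDP1 cells, no CPT (DMSO vehicle only), 400 cells/well; compounds pin-transferred; ≥48 hr, 37 °C; CellTiter-Glo 30 min RT dark, luminescence read.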
The depositor's hits bear a star; i = inactive; ? = inconclusive; . = no result shown; [ ] = dose if it differs, or a comment. Hits are enriched below; roughly 17% of the tested compounds scored in any of these assays. The call rests on the fitted dose curve; in most records, active means well fitted curve in the direction sought with a large enough effect; inconclusive means small, poorly fitted or top-dose-only effect, or another doubt; inactive means no such curve, though single readings can be large; an effect the other way counts as inactive or inconclusive. Potency means the concentration at half of the fitted maximal effect.

SMILES	HepG2 viability	ATXN viability	TGFb inhibitor	ATXN2 expr inh	DT40 TDP1 CPT	TDP1 cell noCPT
COc1ccc(C(=O)Nc2nc3n(n2)C(c2ccccc2)C=C(c2ccccc2)N3)cc1 (stereo not given)	7%	.	25%	-8%	18µM*	?
Cn1nccc1C(=O)Nc1ccc2c(c1)OCO2	-13%	i	-1%	25%	1%	4%
O=C(Nc1nc2ccc(S(=O)(=O)N3CCCCC3)cc2s1)c1cccnc1	5%	i	-3%	-25%	-13%	?
CC1CCN(CC(O)CN2c3ccccc3Sc3ccccc32)CC1 (stereo not given)	11%	i	24%	.	?	18µM*
CCCn1c(=O)c2c(nc3n2CCN3Cc2ccco2)n(C)c1=O	0%	i	-4%	-11%	4%	0%
COc1cccc(CNC(=O)c2nnc(Cc3ccc(Cl)cc3)o2)c1	-3%	i	1%	-7%	-1%	-3%
O=C(NC1CCN(Cc2ccccc2)CC1)c1cccc(S(=O)(=O)Nc2ccc(SC(F)F)cc2)c1	-84%	i	11µM*	?	23µM*	?
CC(C)(C)OC(=O)N1CCN(C(=O)c2nc[nH]c2C(=O)N2CCN(c3ccccc3)CC2)CC1	1%	i	-30%	2%	-4%	6%
OC[C@@H]1[C@@H](c2ccc(Cl)cc2)C(c2ccccc2)=NN1c1ccccc1	-116%	.	?	?	?	16µM*
CC(=O)Nc1cccc(-c2csc(C(O)c3ccc(F)cc3)n2)c1 (stereo not given)	-7%	i	-2%	2%	?	-26%
O=C(NCC(=O)N1CCC2(CC1)NCCc1[nH]cnc12)c1ccc2ccccc2c1	0%	i	0%	0%	-9%	23%
CC1CN(S(=O)(=O)c2ccc(Cl)c(S(=O)(=O)N3CC(C)OC(C)C3)c2)CC(C)O1 (stereo not given)	6%	i	-16%	-7%	?	15µM*
Cc1ccc(NC(=O)CSc2nc(O)cc(=O)n2-c2ccc(C)cc2)cc1	-1%	i	21%	.	-4%	-12%
CCC(c1nnnn1-c1c(C)cccc1C)N1CCCN(Cc2ccc(F)cc2)CC1 (stereo not given)	.	?	.	5%	?	16µM*
COc1cc(OC)c(NC(=O)N2CCc3cc(S(=O)(=O)N4CCC(C)CC4)ccc32)cc1Cl	-6%	.	.	.	10µM*	8.2µM*
O=C(C1CCN(Cc2cc(Cl)ccc2O)CC1)N1CCN(Cc2ccccc2)CC1	-44%	i	-19%	-15%	?	21µM*
O=C(N/N=C/c1ccccc1)c1ccc2c(c1)OCO2	-41%	i	-8%	-20%	-6%	-14%
COc1ccccc1/C=C(/C(=O)OCC(=O)Nc1cc(C)ccc1C)c1ccccc1	-19%	i	-19%	-19%	26µM*	21µM*
CCOc1cc(CNCCCN2CCOCC2)cc(Br)c1OCc1ccccc1Cl	-93%	?	14µM*	-22%[11.3 µM]	3.7µM*	4.6µM*
COCCCNc1nc2nonc2nc1N1CCN(Cc2cccc(C)c2)CC1	-23%	i	-21%	-13%	?	?
Cc1cc(C)nc(NC(=O)c2ccc(COc3ccccc3Cl)cc2)c1	-26%	i	-13%	?	18µM*	26µM*
COc1ccccc1NC(=O)c1cc(S(=O)(=O)NCCC2=CCCCC2)ccc1F	-3%	?	?	-17%	23µM*	?
CCOC(=O)c1cc2n(n1)C(C(F)(F)F)CC(C)N2 (stereo not given)	7%	i	17%	7%	-15%	-9%
COc1ccc(CN(Cc2ccco2)C(=O)COc2ccccc2OC)cc1	-32%	.	-31%	.	?	18µM*
O=C(Nc1ccc(F)cc1)C(c1ccnc2ccccc12)N1CCN(c2cccc(C(F)(F)F)n2)CC1 (stereo not given)	.	.	.	.	?	21µM*
SMILES	HepG2 viability	ATXN viability	TGFb inhibitor	ATXN2 expr inh	DT40 TDP1 CPT	TDP1 cell noCPT
Cc1ccc(OCCn2cc(/C=C3\C(=O)NN(c4ccccc4)C3=O)c3ccccc32)cc1	-2%	i	-10%	4%	16µM*	26µM*
NC(=S)Nc1cccc2cccnc12	9%	i	2%	5%	14%	-2%
O=C(C[n+]1cc(Br)cc2ccccc21)c1ccc(Cl)cc1	3%	i	?	28%	?	18µM*
COc1ccc(/C=C2\SC(=S)N(CC(=O)NC3C=CS(=O)(=O)C3)C2=O)cc1 (stereo not given)	4%	i	-7%	2%	6.5µM*	3.7µM*
S=c1[nH]cnc2sc(Nc3ccccc3)nc12	11%	11µM*	1%	.	15µM*	15µM*
CC(=O)c1cccc(NC(=O)N2C3CCC2CC(NC(=O)Nc2ccccc2)C3)c1 (stereo not given)	-1%	?	1%	.	-4%	-6%
OC[C@@H]1CN(Cc2ccc3c(c2)OCO3)C[C@H](n2cnc3c(N4CCOCC4)ncnc32)O1	-10%	i	-18%	6%	-15%	-7%
CCOc1cc(C2NN=C(c3ccccc3)S2)ccc1OCc1ccc(F)cc1 (stereo not given)	-4%	i	?	43%	?	?
CC(C)CCNC(=O)[C@@H](Cc1ccccc1)NC(=O)CC[C@H]1O[C@@H](n2ccc(=O)[nH]c2=O)[C@H](O)[C@@H]1O	-7%	i	1%	3%	2%	1%
O=C(NCc1ccccc1OC(F)(F)F)C1CCC(=O)N(Cc2ccccn2)C1 (stereo not given)	2%	i	5%	-2%	16µM*	?
O=C(CN1C(=O)COc2ccc(Cl)cc21)NC1CC1	-20%	i	-17%	-12%	9%	15%
COCc1cccc(-c2csc(C(O)c3ccc(F)c(OC)c3)n2)c1 (stereo not given)	-23%	i	-10%	2%	8.2µM*	21µM*
COCc1cc(=O)n2[nH]c(C)c(-c3ccc(Cl)cc3)c2n1	14µM*	i	-11%	.	13µM*	16µM*
COC(=O)Cc1[nH]n(-c2nc3ccccc3s2)c(=O)c1C(C)=Nc1ccc(C)cc1	-17%	i	-1%	?	-28%	?
